HP1b binding inh: inhibitors of HP1-beta chromodomain binding to methylated histone tails | Potency, µM (series often up to 114 µM), hits mostly inhibitors | P83916 | AID 540317 | AlphaScreen HP1-beta / biotin-H3K9me3 peptide binding | 390,000 tested, 0.56% active; also: nearly all actives have a fitted effect of over 70% in size
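AlphaScreen: HP1-beta (50 nM) preformed 30 min with biotin-H3(1-18)K9me3 peptide (50 nM) in PBS pH 7.4, 0.01% Tween-20. Compound added for 30 min at RT, then streptavidin donor/nickel chelate acceptor beads (10 ug/mL) for 30 min.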
BAZ2B inh: blocks human BAZ2B | AlphaScreen BAZ2B-H3K14Ac peptide displacement | Potency, µM (highest dose often 114 µM), hits mostly inhibitors | Q9UIF8 | 360,000 tested, 4.4% active; also: nearly all actives have a fitted effect of over 60% in size
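AlphaScreen luminescence quantifies BAZ2B engagement of H3K14Ac peptide; the protein and biotinylated peptide are both at 50 nM final, buffer PBS pH 7.4 with 0.01% Tween-20, all steps at room temperature.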
G9a inh: blocks human histone lysine methyltransferase G9a; AID 504332; 350,000 tested, 8.8% active; Q96KQ7; Potency, µM (series often up to 102 µM), usual class: inhibitors; G9a H3K9 monomethylation, AlphaScreen, 2 h; also: nearly all actives have a fitted effect of over 75% in size
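Using a bead-based AlphaScreen, monomethylated H3K9 product from 2 h room-temperature reactions (G9a 20 nM, peptide 500 nM, SAM 20 uM) was detected with 0.5 ug/mL rabbit anti-H3K9me1 antibody.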
PLK1 PBD inh: blocks phosphopeptide binding to human PLK1 polo-box domain | P53350 | Plk1 PBD binding of FITC phosphopeptide, fluorescence polarization | Potency, µM, most hits filed as inhibitors | 360,000 tested, 2.8% active | AID 720504; also: series mostly up to about 57 µM; nearly all actives have a fitted effect of over 65% in size
12-LOX inh: blocks human arachidonate 12S-lipoxygenase. P18054. purified 12hLO, xylenol orange hydroperoxide absorbance. Potency, µM (doses to about 108 µM), most hits filed as inhibitors. 580,000 tested, 1.1% active
Target sequence (P18054 whole entry, looked up): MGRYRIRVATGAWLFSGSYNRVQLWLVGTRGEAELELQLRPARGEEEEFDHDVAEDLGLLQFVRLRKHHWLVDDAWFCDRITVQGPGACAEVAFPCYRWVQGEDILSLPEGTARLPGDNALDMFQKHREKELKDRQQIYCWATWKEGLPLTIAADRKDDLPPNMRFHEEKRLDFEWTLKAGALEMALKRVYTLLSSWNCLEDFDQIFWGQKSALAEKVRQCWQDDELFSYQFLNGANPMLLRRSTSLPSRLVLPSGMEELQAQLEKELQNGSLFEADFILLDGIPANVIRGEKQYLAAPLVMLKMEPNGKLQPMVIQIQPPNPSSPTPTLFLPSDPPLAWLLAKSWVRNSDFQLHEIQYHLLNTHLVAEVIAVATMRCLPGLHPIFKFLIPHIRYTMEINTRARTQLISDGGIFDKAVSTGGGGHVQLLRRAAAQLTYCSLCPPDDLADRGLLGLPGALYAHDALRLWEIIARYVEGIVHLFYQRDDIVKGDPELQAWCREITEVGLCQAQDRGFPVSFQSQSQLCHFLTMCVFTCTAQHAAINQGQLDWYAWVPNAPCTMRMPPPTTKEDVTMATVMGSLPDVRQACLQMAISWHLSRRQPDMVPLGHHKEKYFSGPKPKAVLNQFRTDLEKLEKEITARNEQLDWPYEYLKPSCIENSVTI
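Hydroperoxide product was detected by ferrous iron/xylenol orange as the 573 to 405 nm absorbance ratio. Arachidonic acid at 40 uM (final) was turned over for 30 min at room temperature by 150 nM human 12hLO, pH 7.0 Hepes buffer, after 15 min compound preincubation.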
JMJD2A Tudor: JMJD2A Tudor domain (human) inhibition; Potency, µM (series often up to 114 µM), most hits filed as inhibitors; AlphaScreen JMJD2A-Tudor / H3K4me3 peptide binding; 390,000 tested, 4.4% active; O75164; also: nearly all actives have a fitted effect of over 50% in size
Large screens that a line does not name were inactive; ! = not active in a repeat. In the library only some 9% were active in any assay of this set; here they are far more common. Calls follow the shape of the dose curve; as a rule, active = well fitted curve in the direction sought with a large enough effect; inconclusive = small, poorly fitted or top-dose-only effect, or another doubt; inactive = no such curve, though single readings can be large; an effect the other way counts as inactive or inconclusive.

Oc1c(C=NCc2ccc(F)cc2)[nH]c2ccc(Br)c(Cl)c12	BAZ2B inh inconclusive, G9a inh inconclusive, 12-LOX inh 13µM (no result: HP1b binding inh, PLK1 PBD inh, JMJD2A Tudor)
Oc1ccc(/C=N/n2c(-c3ccco3)csc2=Nc2cccnc2)c(O)c1	BAZ2B inh inconclusive, G9a inh inconclusive, 12-LOX inh inconclusive
COc1cc2c(cc1OC)C(c1cccc(Br)c1)CC(=O)N2 (configuration not stated)	12-LOX inh inconclusive (no result: G9a inh)
Cc1ccc(-n2nc3c(=O)n(CC(=O)NCCc4ccc(Cl)cc4)nc(C)c3c2C)cc1	BAZ2B inh 79µM, G9a inh inconclusive
O=C(O)c1ccccc1Nc1ccccc1	G9a inh 24µM
Cc1cc2nc3c(=O)[nH]c(=S)[nH]c3nc2cc1NC(=O)C(F)(F)F	G9a inh 28.2µM, 12-LOX inh inconclusive
CCOc1ccc(NC(=O)Cn2nnc(C(=O)NCc3ccco3)c2N)cc1	none
O=C(NC(Nc1nc2ccccc2s1)(C(F)(F)F)C(F)(F)F)c1ccccc1	none
Clc1cc(Cl)c(N/N=C/C(Br)=C/c2ccccc2)c(Cl)c1	12-LOX inh 6.31µM (no result: HP1b binding inh, BAZ2B inh, G9a inh, PLK1 PBD inh, JMJD2A Tudor)
CCCCOc1ccc(C2=NC(c3cccs3)=Nc3ccc(CC)cc3N2)cc1	BAZ2B inh inconclusive, G9a inh inconclusive, 12-LOX inh inconclusive, JMJD2A Tudor inconclusive (no result: PLK1 PBD inh)
Cc1ccc(N2CC(C(=O)Nc3nnc(SCC(N)=O)s3)CC2=O)cc1 (configuration not stated)	G9a inh 40µM
O=C(O)/C=C/C(=O)Nc1ccc(N2CCOCC2)nc1N1CCOCC1	HP1b binding inh inconclusive, G9a inh 8.9µM, PLK1 PBD inh inconclusive
CCC(=O)Nc1ccc(S(=O)(=O)NCCn2nc(-c3ccc(F)cc3)ccc2=O)cc1	none (no result: HP1b binding inh, BAZ2B inh, G9a inh, PLK1 PBD inh, JMJD2A Tudor)
CC1=CCC2C(=O)N(c3nc4ccccc4n3C)C(=O)C2C1 (configuration not stated)	BAZ2B inh inconclusive, JMJD2A Tudor 56µM
CCNC(=O)N[C@H]1C[C@@H](Cc2cc(C(C)(C)C)on2)C1(C)C	none (no result: HP1b binding inh, BAZ2B inh, G9a inh, PLK1 PBD inh, JMJD2A Tudor)
COc1cc(CNC2CCCC2)cc(OC)c1OC	none
Cc1cc(NC(=O)CSc2c(C)[nH]c3ccccc23)no1	G9a inh 50.1µM
O=C1NC2(CCN(C(=O)c3ccccc3)C2)N=C1c1ccccn1 (configuration not stated)	none (no result: HP1b binding inh, BAZ2B inh, G9a inh, PLK1 PBD inh, JMJD2A Tudor)
N#CC1=C(N)OC2=C(C(=O)CC(c3ccccc3Cl)C2)C1c1ccc(Cl)cc1 (configuration not stated)	12-LOX inh 15.8µM (no result: HP1b binding inh, BAZ2B inh, G9a inh, PLK1 PBD inh, JMJD2A Tudor)
CNc1nnc(-c2ccc(C)cc2)c2ccccc12	none
CC(C(=O)Nc1ccc(C(F)(F)F)cc1)N(C)CC(=O)N1CCN(Cc2ccccc2)CC1 (configuration not stated)	HP1b binding inh 20µM, JMJD2A Tudor 0.89µM (no result: BAZ2B inh, G9a inh)
C#CCOCCOCCOCCNc1nc(N2CCN(C(=O)CCCCCCCCCCNC(=O)[C@H](CCCCN)n3cc(C[C@@H](C)CC)nn3)CC2)nc(N2CCN(C(=O)CCCCCCCCCCNC(=O)[C@@H]([C@H](C)O)n3cc(C)nn3)CC2)n1	HP1b binding inh inconclusive, BAZ2B inh 50.1µM, JMJD2A Tudor 56.2µM (no result: 12-LOX inh)
Nc1nnc(SCC(=O)Nc2cc(S(=O)(=O)N3CCOCC3)ccc2N2CCCC2)s1	none
c1csc(-c2nnsc2-c2nc3ccccc3[nH]2)c1	PLK1 PBD inh inconclusive
CCCn1c(SCC(=O)Nc2cc(S(=O)(=O)N3CCOCC3)ccc2Cl)n[nH]c1=O	G9a inh inconclusive
CN[C@H](CC(=O)O)C(=O)O	G9a inh 22µM!, 12-LOX inh inconclusive, JMJD2A Tudor 22µM (no result: BAZ2B inh)
CC(Sc1ccc2nnc(-c3ccc(F)cc3)n2n1)C(=O)O (configuration not stated)	G9a inh 3.5µM, PLK1 PBD inh 27µM, 12-LOX inh inconclusive, JMJD2A Tudor inconclusive
O=C(C1CC=CCC1)N1CCN(C(=O)C2CC=CCC2)CC1 (configuration not stated)	PLK1 PBD inh 30µM
OCC1(Cc2ccccc2)CCCN(Cc2ccc(-c3ccco3)cc2)C1 (configuration not stated)	BAZ2B inh 45µM, JMJD2A Tudor inconclusive (no result: G9a inh)
COCC(C)N=C1NN=C(c2ccc(NC(C)=O)cc2)CS1 (configuration not stated)	BAZ2B inh inconclusive, G9a inh 11µM
C=CCc1ccc(OCC(O)CN2CCN(c3ccccc3OC)CC2)c(OC)c1 (configuration not stated)	BAZ2B inh inconclusive, 12-LOX inh inconclusive
Cc1cc(Nc2ccc(C(C)C)cc2)nc(-n2nc(C)cc2C)n1	JMJD2A Tudor inconclusive (no result: PLK1 PBD inh)
COc1cc(NC(=O)c2ccnc(N)c2)cc(C(=O)Nc2cccc(C(F)(F)F)c2)c1	BAZ2B inh 50µM, 12-LOX inh inconclusive, JMJD2A Tudor inconclusive
O=[N+]([O-])c1cccc(-c2n[nH]c(=S)n2-c2ccc(Br)cc2)c1	G9a inh 6.3µM, 12-LOX inh inconclusive, JMJD2A Tudor inconclusive
NC(=S)Nc1cccc2cc3ccccc3cc12	G9a inh inconclusive, PLK1 PBD inh inconclusive, JMJD2A Tudor inconclusive
COc1ccccc1N1CCN(C(=O)c2ccc(C(C)(C)C)cc2)CC1	PLK1 PBD inh 2.67µM, JMJD2A Tudor 3.16µM
O=C(NC1=NCCS1)C1CCN(S(=O)(=O)c2ccc(Cl)cc2)CC1	none
O=C(NCCc1ccccc1)c1ccc(-c2ccccc2C(F)(F)F)o1	G9a inh 50µM, 12-LOX inh inconclusive
CCc1ccc2c(c1)[C@H]1OCC[C@H]1[C@@H](c1cccs1)N2	none
CN(C)c1ccc(/C=C/c2nc3ccccc3s2)cc1	HP1b binding inh 40µM, BAZ2B inh 32µM, JMJD2A Tudor 20µM
Cc1nn(CC(=O)O)c(C)c1NC(=O)c1cccs1	none (no result: G9a inh)
CCCOc1ccc(/C(O)=C2\C(=O)C(=O)N(c3ccccn3)C2c2ccccc2F)cc1C (configuration not stated)	G9a inh 79µM, JMJD2A Tudor inconclusive
Cc1ccc(C(=O)OCC(=O)Nc2cccc(Cl)c2C)c(O)c1	none
CCCCNC(=O)C1(c2ccc(NC(=O)C(C)C)cc2)CCCCC1	none (no result: HP1b binding inh, BAZ2B inh, G9a inh, PLK1 PBD inh, JMJD2A Tudor)
CCOC(=O)N[C@H](C(=O)N1CCC[C@H]1C(=O)NCc1ccccc1)C(C)C	none (no result: HP1b binding inh, BAZ2B inh, G9a inh, PLK1 PBD inh, JMJD2A Tudor)
COC(=O)c1[nH]c(C)c(/C(O)=C2\C(=O)C(=O)N(CCN(C)C)C2c2cc(OC)ccc2OC)c1C (configuration not stated)	G9a inh 50.1µM, JMJD2A Tudor inconclusive
Cc1sc2ncnc(SCC(=O)NC(=O)NCc3ccco3)c2c1C	BAZ2B inh inconclusive, G9a inh 50µM
Cc1ccccc1Nc1nc(=O)c2cc([N+](=O)[O-])ccc2s1	G9a inh 35µM
COc1ccc(CCNC(=O)c2ccc3c(c2)ncn3-c2ccc(C(C)C)cc2)cc1OC	G9a inh inconclusive, JMJD2A Tudor inconclusive (no result: PLK1 PBD inh)
CCc1ccccc1NC(=S)NCc1cccn1C	BAZ2B inh inconclusive
O=C(O)c1ccc(N2CCOCC2)nc1	none (no result: HP1b binding inh, BAZ2B inh, G9a inh, PLK1 PBD inh, JMJD2A Tudor)
Cc1ccc(C(=O)/C=C/c2ccc(-c3ccc(C)cc3)o2)cc1	G9a inh inconclusive, 12-LOX inh inconclusive, JMJD2A Tudor 79µM
COC(=O)c1ccc(CC2(C)C(=O)Nc3ccc(-c4cccc(C(F)(F)F)c4)cc32)o1 (configuration not stated)	none (no result: HP1b binding inh, BAZ2B inh, G9a inh, JMJD2A Tudor)
O=C(O)c1cc(N/N=C/c2c(O)ccc3ccccc23)ccc1Cl	HP1b binding inh inconclusive, BAZ2B inh 39.8µM, G9a inh 20µM, PLK1 PBD inh 16.8µM, 12-LOX inh inconclusive, JMJD2A Tudor inconclusive
CCCNC(=O)c1ccc(NC(=O)Nc2ccccc2)cc1	none (no result: HP1b binding inh, BAZ2B inh, G9a inh, PLK1 PBD inh, JMJD2A Tudor)
COc1ccccc1-n1c(-c2ccccc2)c[nH]c1=S	BAZ2B inh inconclusive, G9a inh 0.89µM, 12-LOX inh inconclusive, JMJD2A Tudor inconclusive
CC1=NN(C(N)=S)C(=O)C1N=Nc1c(Br)cc(Br)cc1Br (configuration not stated)	BAZ2B inh 28µM, PLK1 PBD inh 24µM, 12-LOX inh inconclusive, JMJD2A Tudor 56µM
Cc1nc(C)c(-c2ccc(SCc3ccc(Cl)cc3)nn2)s1	none

Screening results deposited in PubChem by National Center for Advancing Translational Sciences (NCATS).
